Source: PubChem BioAssay (NCI)
Values joined by “and” are separate entries in the source; they are usually repeats but may differ in a detail not shown here. Equal entries are not always repeated. This is part of a sample that, as a whole, favours compounds with a hit. Of some 83,000 tested, about 20% had one in any assay.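 Cell lines were cultured in 96-well plates, exposed to a single compound concentration, and assessed for percent growth 48 hours later.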 Active and inactive are the calls of the source. The calls were made as follows: active = growth percent below 10; inactive = the rest.

system: MDA-MB-435 melanoma; assay: NCI-60 one-dose screen, 48 h (100 = growth as untreated, 0 = no growth, -100 = all killed); conditions: 10 µM unless noted

| SMILES | growth |
| --- | --- |
| COC(=O)c1ccccc1Cl | 103% (inactive) |
| CCC(C)NC(=O)c1ccccc1C (stereo not drawn) | 103% (inactive) |
| COc1ccc(CCl)c(C)c1OC | 108% (inactive) |
| Cc1c(Cl)cc(Cl)c(N)c1Cl | 104% (inactive) |
| O=C1CCC(=O)N1CC1CC2CCC1C2 (stereo not drawn) | 93.3% (inactive) and 95.9% (inactive) |
| O=C(O)c1ccc2c3ccc(C(=O)O)c4c(C(=O)O)ccc(c5ccc(C(=O)O)c1c25)c43 | 101% (inactive) |
| Cc1onc(-c2c(F)cccc2Cl)c1-c1ncc(-c2ccc(Cl)cc2)o1 | 46.8% (inactive) and 37.7% (inactive) |
| CCCCCc1cc[n+](CC(=O)c2ccccc2)cc1 | 105% (inactive) |
| C(=N\OCCc1ccccc1)/c1ccccn1 | 109% (inactive) and 106% (inactive) |
| COc1cc([C@@H]2c3cc4c(cc3[C@H](O)[C@H]3COC(=O)[C@@H]23)OCO4)cc(OC)c1OC | -23.1% (active) and -44.3% (active) |
| COc1ccc(/C=N/NC(N)=S)cc1 | 100% (inactive) |
| N=c1sc2ccccc2n1CC(=O)O | 113% (inactive) |
| O=C(O)/C=C/C=C/c1ccccc1 | 105% (inactive) and 111% (inactive) |
| CC(C)(C)OC(=O)CC1(O)CCCCC1 | 102% (inactive) |
| Cc1nc(Nc2ccc(Cl)cc2)c2cnn(-c3ccccc3)c2n1 | 94.7% (inactive) |
| CC(=O)Oc1cc(C)c(OC(C)=O)c(C)c1C | 105% (inactive) |
| CCC(C)(O)CCC(C)(O)CC (stereo not drawn) | 111% (inactive) |
| Clc1ccc2sc(-c3ccccc3)nc2c1 | 95.4% (inactive) |
| Cc1ccc([N+](=O)[O-])cc1Br | 85.6% (inactive) |
| COCCCNC1=C(C#N)C(=O)NC(c2cccs2)S1 (stereo not drawn) | 95.9% (inactive) |

| SMILES | growth |
| --- | --- |
| OCCSc1ccc(Cl)cc1 | 103% (inactive) and 106% (inactive) |
| Nc1[nH][nH]c(=O)c1N=Nc1ccccc1 | 103% (inactive) and 99.7% (inactive) |
| CS(=O)(=O)c1nsc(N)n1 | 107% (inactive) |
| Cc1cc(Cl)nc(Nc2ccccc2)n1 | 98% (inactive) |
| O=C(O)C1CSCN1 (stereo not drawn) | 95.5% (inactive) and 104% (inactive) |
| C/C=C(/C(=O)NC(N)=O)C(C)C | 107% (inactive) |
| O=[N+]([O-])c1ccc(NC(c2ccccc2)c2ccc3cccnc3c2O)cc1 (stereo not drawn) | 32.8% (inactive) |
| CCCCC/C(C)=N\NC(N)=S | 84.4% (inactive) |
| CC(C)(C)C1CCC(=NO)CC1 (stereo not drawn) | 99.8% (inactive) |
| CCOC(C)=N | 118% (inactive) |
| CN(C)C(=S)N(C)C | 112% (inactive) |
| NNC(=O)Nc1ccccc1 | 103% (inactive) |
| COC(=O)c1cc(C(=O)OC)cc([N+](=O)[O-])c1 | 115% (inactive) |
| OCCS | 105% (inactive) |
| COc1ccc(/C=N/Nc2nc3ccccc3s2)cc1 | 83.3% (inactive) |
| Cc1cc(O)c(C(C)C)cc1N=O | 99.5% (inactive) and 117% (inactive) |
| O=C(c1ccccc1)C1(Br)CCCCC1 | 105% (inactive) |
| COc1ccc2oc3c(ccc[n+]3C)c(=O)c2c1 | 105% (inactive) |
| CCCC(=O)Oc1ccc(CC)cc1 | 107% (inactive) |

system: SW-620 colon; assay: as above; conditions: 10 µM unless noted

| SMILES | growth |
| --- | --- |
| COC(=O)c1ccccc1Cl | 103% (inactive) |
| CCC(C)NC(=O)c1ccccc1C (stereo not drawn) | 92.4% (inactive) |
| COc1ccc(CCl)c(C)c1OC | 101% (inactive) |
| Cc1c(Cl)cc(Cl)c(N)c1Cl | 101% (inactive) |
| O=C1CCC(=O)N1CC1CC2CCC1C2 (stereo not drawn) | 104% (inactive) and 100% (inactive) |
| O=C(O)c1ccc2c3ccc(C(=O)O)c4c(C(=O)O)ccc(c5ccc(C(=O)O)c1c25)c43 | 97.5% (inactive) |
| Cc1onc(-c2c(F)cccc2Cl)c1-c1ncc(-c2ccc(Cl)cc2)o1 | 37.3% (inactive) and 29.4% (inactive) |
| CCCCCc1cc[n+](CC(=O)c2ccccc2)cc1 | 96.7% (inactive) and 104% (inactive) |
| C(=N\OCCc1ccccc1)/c1ccccn1 | 110% (inactive) and 111% (inactive) |
| COc1cc([C@@H]2c3cc4c(cc3[C@H](O)[C@H]3COC(=O)[C@@H]23)OCO4)cc(OC)c1OC | 16.7% (inactive) and 4.24% (active) |
| COc1ccc(/C=N/NC(N)=S)cc1 | 125% (inactive) |
| N=c1sc2ccccc2n1CC(=O)O | 103% (inactive) |
| O=C(O)/C=C/C=C/c1ccccc1 | 104% (inactive) and 103% (inactive) |
| CC(C)(C)OC(=O)CC1(O)CCCCC1 | 103% (inactive) |
| Cc1nc(Nc2ccc(Cl)cc2)c2cnn(-c3ccccc3)c2n1 | 98.4% (inactive) |
| CC(=O)Oc1cc(C)c(OC(C)=O)c(C)c1C | 105% (inactive) |
| CCC(C)(O)CCC(C)(O)CC (stereo not drawn) | 112% (inactive) |
| Clc1ccc2sc(-c3ccccc3)nc2c1 | 72.2% (inactive) |
| Cc1ccc([N+](=O)[O-])cc1Br | 91.8% (inactive) |
| COCCCNC1=C(C#N)C(=O)NC(c2cccs2)S1 (stereo not drawn) | 113% (inactive) |

| SMILES | growth |
| --- | --- |
| OCCSc1ccc(Cl)cc1 | 104% (inactive) |
| Nc1[nH][nH]c(=O)c1N=Nc1ccccc1 | 97.5% (inactive) and 114% (inactive) |
| CS(=O)(=O)c1nsc(N)n1 | 100% (inactive) |
| Cc1cc(Cl)nc(Nc2ccccc2)n1 | 104% (inactive) |
| O=C(O)C1CSCN1 (stereo not drawn) | 115% (inactive) and 113% (inactive) |
| C/C=C(/C(=O)NC(N)=O)C(C)C | 94.5% (inactive) |
| O=[N+]([O-])c1ccc(NC(c2ccccc2)c2ccc3cccnc3c2O)cc1 (stereo not drawn) | 23.9% (inactive) |
| CCCCC/C(C)=N\NC(N)=S | 67.5% (inactive) |
| CC(C)(C)C1CCC(=NO)CC1 (stereo not drawn) | 106% (inactive) |
| CCOC(C)=N | 107% (inactive) |
| CN(C)C(=S)N(C)C | 107% (inactive) |
| NNC(=O)Nc1ccccc1 | 101% (inactive) |
| COC(=O)c1cc(C(=O)OC)cc([N+](=O)[O-])c1 | 102% (inactive) |
| OCCS | 109% (inactive) |
| COc1ccc(/C=N/Nc2nc3ccccc3s2)cc1 | 94.8% (inactive) |
| Cc1cc(O)c(C(C)C)cc1N=O | 123% (inactive) and 104% (inactive) |
| O=C(c1ccccc1)C1(Br)CCCCC1 | 105% (inactive) |
| COc1ccc2oc3c(ccc[n+]3C)c(=O)c2c1 | 105% (inactive) |
| CCCC(=O)Oc1ccc(CC)cc1 | 111% (inactive) |
